Counter-ions that a name gives are not always drawn.
How the values were obtained:
Test in all cases: thermal shift delta Tm vs DMSO control; higher = stronger stabilization (binding)
Details in all cases: 12.5 µM; protein concentration 2 µM
LOC_OS01G01410-cb001 = test system: LOC_OS01G01410-cb001
Procedure, shortened: (§1)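 Heating from 25°C to 95°C at 0.05°C/s, fluorescence was recorded for 19.5 μl wells of 2 μM E. coli-expressed, purified rice kinase domain in 100 mM potassium phosphate pH 7.5, 150 mM NaCl, 10% glycerol and 5 × SYPRO Orange with compound in DMSO. Boltzmann fits gave melting temperatures for this differential scanning fluorimetry assay. The shift reported is the mean of three replicates against the DMSO-only protein.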

LOC_OS01G02750-cb003 = test system: LOC_OS01G02750-cb003
Procedure, shortened: as §1

LOC_OS01G10900-cb004 = test system: LOC_OS01G10900-cb004
Procedure, shortened: as §1

LOC_OS01G13800-cb001 = test system: LOC_OS01G13800-cb001
Procedure, shortened: as §1

LOC_OS01G14860-cb001 = test system: LOC_OS01G14860-cb001
Procedure, shortened: as §1

LOC_OS01G21960-cb002 = test system: LOC_OS01G21960-cb002
Procedure, shortened: as §1

LOC_OS01G39600-cb002 = test system: LOC_OS01G39600-cb002
Procedure, shortened: as §1

LOC_OS01G48390-cb002 = test system: LOC_OS01G48390-cb002
Procedure, shortened: as §1

LOC_OS01G51400-cb002 = test system: LOC_OS01G51400-cb002
Procedure, shortened: as §1

LOC_OS01G52050-cb004 = test system: T1, LOC_OS01G52050-cb004
T1 sequence (whole entry): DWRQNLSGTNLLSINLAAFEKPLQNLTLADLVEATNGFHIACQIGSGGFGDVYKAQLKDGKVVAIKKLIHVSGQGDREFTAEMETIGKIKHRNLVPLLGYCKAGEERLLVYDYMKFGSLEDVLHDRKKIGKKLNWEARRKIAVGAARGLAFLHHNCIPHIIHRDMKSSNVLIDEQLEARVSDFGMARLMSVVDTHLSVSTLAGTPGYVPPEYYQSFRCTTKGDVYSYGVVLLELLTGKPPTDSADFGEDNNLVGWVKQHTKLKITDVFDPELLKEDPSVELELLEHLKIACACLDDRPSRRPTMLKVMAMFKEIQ
Procedure, shortened: as §1
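Note: purified Escherichia coli-expressed rice kinase domain construct.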

SMILES | thermal shift delta Tm (LOC_OS01G01410-cb001) [°C] | thermal shift delta Tm (LOC_OS01G02750-cb003) [°C] | thermal shift delta Tm (LOC_OS01G10900-cb004) [°C] | thermal shift delta Tm (LOC_OS01G13800-cb001) [°C] | thermal shift delta Tm (LOC_OS01G14860-cb001) [°C] | thermal shift delta Tm (LOC_OS01G21960-cb002) [°C] | thermal shift delta Tm (LOC_OS01G39600-cb002) [°C] | thermal shift delta Tm (LOC_OS01G48390-cb002) [°C] | thermal shift delta Tm (LOC_OS01G51400-cb002) [°C] | thermal shift delta Tm (LOC_OS01G52050-cb004) [°C]
CN1C(=O)[C@@H](NC(=O)c2n[nH]c(Cc3ccccc3)n2)COc2ccccc21 | 0.8 | 1.65 | 0.07 | 0.83 | 0.52 | 0.05 | 0.62 | 0.43 | 0.45 | 2.47
CCCCCCCCCCCCc1ccc(S(=O)(=O)Nc2nncs2)cc1 | 0.38 | 0.24 | 0.46 | 0.29 | 0.62 | 1.26 | 0.44 | 0.62 | -0.04 | 1.1
O=C(/C=C/c1ccc(O)c(O)c1)c1ccc(O)cc1O [Butein] | 3.34 | 6.05 | 1.41 | 1.88 | 4.26 | 3.26 | 4.11 | 1.83 | 2.14 | 9.01
Nc1ncc(-c2ccnc(Nc3ccncc3)n2)c(CC2CC2)n1 | 0.71 | 1.52 | 1.79 | 0.81 | 2.55 | 0.87 | 0.29 | 0.57 | 0.15 | 0.96
COc1ccc(Oc2cc(NCCC(F)(F)F)c3ncc(-c4ccc(C(=O)NC5CC5)c(C)c4)n3n2)c(F)c1F | 0.28 | 1.7 | -0.65 | 0.15 | 0.68 | -0.46 | 1.84 | 0.14 | 0.75 | 1.81
O=C(O)c1ccc(-c2c[nH]c3ncc(-c4ccccc4)cc23)cc1C1CCCC1 | 5.06 | 4.25 | 0.46 | -0.9 | 5.49 | 1.3 | 14.5 | -1.42 | -0.58 | 10.5
CNC(=O)c1ccccc1Nc1cc(Nc2ccc(N3CCOCC3)cc2OC)ncc1C(F)(F)F | 0.48 | 1.23 | 0.53 | 1.17 | 1.05 | 1.09 | 0.34 | 0.58 | 0.74 | 5.73
COc1ccc2c(Oc3ccc(NC(=O)c4c(C)n(CC(C)(C)O)n(-c5ccccc5)c4=O)nc3)ccnc2c1 | 0.36 | 1.62 | 0.28 | -0.07 | 1.58 | 0.62 | -0.29 | 0.51 | 0.18 | 1.2
CN(C)Cc1cccc(N=C(c2ccccc2)c2c(O)[nH]c3cc(C(=O)N(C)C)ccc23)c1 | -0.17 | 0.75 | 0.14 | 0.49 | 0.13 | 0.52 | 1.05 | 1.46 | 0.16 | 0.77
Cc1cc(O)c(-c2ccc([C@@H](C)CN)cc2)c2c1[nH]c(=O)c1sccc12 [OTS514 hydrochloride] | 0.18 | 0.75 | 1.18 | 0.58 | 5.36 | 1.5 | 0.36 | 1.38 | -0.1 | 1.82
COc1cc2c(N3CCN(C(=O)Nc4ccc(OC(C)C)cc4)CC3)ncnc2cc1OCCCN1CCCCC1 [Tandutinib (MLN518)] | 0.23 | 1.12 | 0.43 | 0.92 | 0.05 | 0.83 | 0.57 | -0.07 | 0.02 | 0.86
C=CC(=O)Nc1cccc(Oc2nc(Nc3ccc(N4CCN(C)CC4)cc3OC)ncc2Cl)c1 | 0.1 | -0.5 | 0.47 | 0.58 | 0.25 | 0.29 | 0.93 | 1.75 | 0.48 | 0.54
Cc1ccc([N+](=O)[O-])cc1S(=O)(=O)N(C)/N=C/c1cnc2ccc(Br)cn12 | 1.6 | 11.6 | 7.32 | 0.52 | 8.02 | 3.8 | 1.85 | 1.1 | 0.2 | 11.7
CNC(=O)c1nn(C)c2c1C(C)(C)Cc1cnc(Nc3ccc(N4CCN(C)CC4)cc3)nc1-2 | 2.97 | 4.29 | 7.64 | -1.53 | 0.36 | 1.9 | 0.04 | 1.65 | 0.17 | 5.55
COc1cc(N2CCN(C)CC2)ccc1Nc1nccc(-c2cn(C)c3cnccc23)n1 | 1.86 | 0.45 | 1.77 | 0.56 | 0.92 | 1.48 | -0.38 | 1.57 | 0.19 | 1.15
CCc1nc(C(N)=O)c(Nc2ccc(N3CCC(N4CCN(C)CC4)CC3)c(OC)c2)nc1NC1CCOCC1 [Gilteritinib (ASP2215)] | 4.13 | 2.42 | 2.14 | 0.93 | 2.59 | 3.21 | 2.87 | 1.66 | 0.63 | 8.54
O=C(Cc1ccc(-c2ccc(OCCN3CCOCC3)cc2)cn1)NCc1ccccc1 | 0.29 | -0.23 | -0.03 | -0.06 | 0.06 | 0.58 | -1.02 | 0.31 | 0.06 | -0.13
O=C1Nc2ccc(I)cc2/C1=C/c1cc(Br)c(O)c(Br)c1 | 5.94 | 0.5 | 6.08 | 2.56 | 5.73 | 5.54 | 25.1 | 2.41 | 0.7 | 3.09
Cn1cc(C2=C(c3ccc(Cl)cc3Cl)C(=O)NC2=O)c2ccccc21 | 4.05 | 13.7 | 6.42 | 1.69 | 6.48 | 4.64 | 18.2 | 2.99 | 13.9 | 14.6
COc1cc(Nc2ncc(F)c(Nc3ccc4c(n3)NC(=O)C(C)(C)O4)n2)cc(OC)c1OC [R406 (free base)] | 0.61 | 1.68 | 0.13 | 0.48 | 5.16 | 4.15 | 5.87 | 0.31 | 0.55 | 8.56
CNS(=O)(=O)Nc1nccc(Cc2c(C)c3ccc(Oc4ncccn4)cc3oc2=O)c1F | 0.15 | 1.63 | 0.11 | 0.82 | 0.18 | 0.68 | -0.07 | 0.47 | 0.47 | 0.66
Oc1ccc(-c2nc(-c3ccc(F)cc3)c(-c3ccncc3)[nH]2)cc1 | 1.39 | 0.58 | 0.58 | 0.18 | 2.36 | 0.98 | -0.06 | 0.38 | 0.01 | 0.5

Source: the supplement of paper PMC9694430
